Measurements published in PubChem BioAssay AID1645851 (National Center for Advancing Translational Sciences (NCATS), 2021).
Out of some 140,000 compounds screened, about 1,200 (0.86%) were called active. Shown is part of a subset that was picked to be rich in actives. Values without a mark were called inactive. Cut-off read from the data, not from the text of the source: active = activity change below about -25%; inactive = the rest.

target: Inositol hexakisphosphate kinase 1 (Homo sapiens) (UniProt Q92551); assay: Primary qHTS assay for small molecule inhibitors of Inositol hexaphosphate kinase 1 (IP6K1); settings: ADP-Glo luminescence, 2 h, active compounds read low; note: series mostly up to about 58 µM
Sequence (Q92551 whole entry, looked up): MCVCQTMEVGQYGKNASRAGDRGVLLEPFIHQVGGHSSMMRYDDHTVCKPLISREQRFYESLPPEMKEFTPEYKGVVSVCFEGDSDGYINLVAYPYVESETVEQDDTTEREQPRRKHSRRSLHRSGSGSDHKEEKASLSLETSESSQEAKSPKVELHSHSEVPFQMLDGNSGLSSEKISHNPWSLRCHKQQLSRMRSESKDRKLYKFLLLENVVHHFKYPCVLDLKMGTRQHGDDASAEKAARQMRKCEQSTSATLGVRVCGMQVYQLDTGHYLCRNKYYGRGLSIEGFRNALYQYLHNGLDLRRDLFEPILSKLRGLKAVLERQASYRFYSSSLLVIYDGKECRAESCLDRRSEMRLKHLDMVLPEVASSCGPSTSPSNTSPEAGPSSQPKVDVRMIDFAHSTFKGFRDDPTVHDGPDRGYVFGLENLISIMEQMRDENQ
How it was run: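 ADP-Glo luminescence measures ADP made by human IP6K1 during a 2 h RT reaction with ATP/IP6 (mix at 1.3 mM/130 uM); top library doses 57.5 and 19.1 uM final.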
% is set by controls: 0 for no effect and ±100 for the full control effect.

Row | Compound | activity change
1 | O=c1c2ccccc2n(Cc2cccc(Cl)c2)c(=O)n1Cc1ccccc1 | -26% (active)
2 | O=C(NCc1ccccc1)c1c(-c2ccccc2)cc(=O)n2c1CCCC2 | 5.1%
3 | CN(C)c1ccc(CN(C)C2CCc3ccccc3C2)cc1 (stereo unspecified) | -16.7%
4 | COc1ccc(CCC(=O)NCCc2csc(-c3ccc(Cl)cc3)n2)cc1 | -1.97%
5 | Nc1nc2c(s1)C(c1ccccc1)CC(=O)N2 (stereo unspecified) | -56.5% (active)
6 | CN(C)C[C@@H]1CN(c2ccncn2)C[C@H]1NC(=O)c1cc(C2CC2)[nH]n1 | 3.23%
7 | CCOC(=O)c1ccc(NC(=O)c2c(NCc3cccs3)sc3c2CCCC3)cc1 | -31.3% (active)
8 | Cc1ccc(Cl)cc1NC(=O)CN1C(=O)NC(c2ccc(Cl)cc2)C2=C1COC2=O (stereo unspecified) | -3.73%
9 | Cn1cc(C(=O)N2CCC(C(=O)N3CCCCCCNC(=O)CC3)CC2)cn1 | -7.37%
10 | COc1ccc(CNC(=O)[C@@H](C)C2CC[C@@]3(C)CC[C@H](NC(=O)c4ccc(C#N)cc4)[C@@H](C)[C@@H]3[C@H]2O)cc1 (stereo partly specified) | -11.9%
11 | Cc1ccc2c(c1)N(CC(=O)NCCc1ccc(Cl)cc1)C(=O)c1cccnc1O2 | -4.44%
12 | COC(=O)NC1CCCN(c2ccc3nnc(-c4ccccc4)n3n2)C1 (stereo unspecified) | -6.13%
13 | CCOc1cccc(CC(=O)N2CCc3c([nH]c4ccccc34)C2c2ccc(F)cc2)c1OCC (stereo unspecified) | 2.13%
14 | COc1cc(NC(=O)Nc2cccc(CNC(=O)O[C@H]3CCOC3)c2)ccc1-c1cnco1 | -31.9% (active)
15 | COc1ccc(-c2nn(CC(=O)Nc3ccccc3F)c3c2cnc2ccc(F)cc23)cc1 | 6.83%
16 | CCOC(=O)c1ccc(NC(=O)c2c(NCc3cccc(OC)c3)sc3c2CCC3)cc1 | 8.31%
17 | COc1ccc(N2CC(c3noc(-c4cc(OC)c(OC)c(OC)c4)n3)CC2=O)cc1 (stereo unspecified) | 12.4%
18 | Cc1noc2c(-c3cccc(CO)c3)cc(-c3ccccc3)nc12 | -16.9%
19 | COc1ccc(-c2onc(C)c2C)cc1S(=O)(=O)NCc1cccs1 | 41.7%
20 | CCOC(=O)[C@@H]1[C@@H](O)C(=O)N(Cc2ccccc2)C12CCN(C(=O)c1cc3ccccc3s1)CC2 | 14.8%
21 | C=CCCC(=O)N1CCC2(CCCN(Cc3cccc(F)c3F)C2=O)C1 (stereo unspecified) | -2.13%
22 | CN(C)[C@@H]1C(=O)C(C(N)=O)=C(O)[C@@]2(O)C(=O)C3=C(O)c4c(O)ccc(Cl)c4[C@@H](O)[C@H]3C[C@@H]12 | -40.7% (active)
23 | O=C(Nc1ccc(F)cc1)c1nc2cccnc2n(Cc2ccccc2)c1=O | 14.3%
24 | O=c1cc(N2CCOCC2)oc2c(NCc3ccncc3)nccc12 | -7.16%
25 | COc1ccc(CNC(=O)c2noc(-c3ccc(F)cc3)n2)cc1 | 7.64%
26 | Cc1cc(C(=O)N2CCC3(CCCNC3=O)C2)ccc1N1CCOCC1 (stereo unspecified) | 11%

Row | Compound | activity change
27 | CN(C)c1ccc(CN2CCC(N3Cc4ccccc4C3=O)CC2)cc1 | -12.5%
28 | O=C(NCc1cccc(Cl)c1)c1ccc2nccn2c1 | -8.99%
29 | CCOC(=O)c1ccc(NC(=O)CCS(=O)(=O)c2ccc3c(c2)oc(=O)n3C)cc1 | 9.62%
30 | CCNC(=O)CCc1c(CC)nn(-c2ccc(F)cc2)c1Oc1ccccc1 | 1.63%
31 | O=C(NCc1ccc(F)cc1)C1CCN(c2nccc(Nc3ccccc3F)n2)CC1 | 18.1%
32 | CCOc1ncccc1C(=O)N1CCN(Cc2ccccc2)CC(O)C1 (stereo unspecified) | -34.4% (active)
33 | COc1ccccc1NC(=O)c1cc(S(=O)(=O)NCCc2ccccc2)ccc1F | 14.4%
34 | COC(=O)[C@H](NC(=O)C1=C[C@@H](NC(=O)CS(=O)(=O)c2ccccc2)[C@@H](O)[C@H](O)C1)C(C)C | 22%
35 | COc1ccccc1C(=O)N1CCCC2(C1)Nc1cccnc1NC2=NCc1ccccc1 (stereo unspecified) | 6.92%
36 | O=C(NCC1CCOCC1)Nc1cccc(Cl)c1 | 18.6%
37 | Cc1noc(C)c1-c1nccc2c(=O)cc(N3CCOCC3)oc12 | -13.2%
38 | N#Cc1ccc(CN2CC(Oc3ccc(F)cc3F)C2)cc1 | -14.3%
39 | CCc1ccc(NC(=O)c2cc(S(=O)(=O)NC3CCCCCC3)ccc2F)cc1 | -6.25%
40 | Cc1ccc(CN2C(=O)[C@@H]3C[C@@H](O)CN3C3(CN(Cc4ccc(C(F)(F)F)cc4)C3)C2=O)o1 | -6.91%
41 | O=C(c1cccc(OC2CN(Cc3nccs3)C2)c1)N1CCOCC1 | -3.36%
42 | O=C(Nc1cc(-c2ccncc2)nn1-c1ccccc1)c1ccccc1F | -7.37%
43 | COc1ccc(-c2ccc3ncn(Cc4ccccc4)c(=O)c3n2)cc1OC | 7.2%
44 | Cc1ccccc1NC(=O)c1c(NC(=O)c2ccccc2F)sc2c1CCC(C)C2 (stereo unspecified) | -11.5%
45 | O=C1CCC2(C(=O)NCCCN3CCCC3)CCC=C2N1C1CCCC1 (stereo unspecified) | 9.28%
46 | CCOc1ccccc1C(=O)N1CCC(Oc2ncccc2C(=O)N(C)C)C1 (stereo unspecified) | 17.8%
47 | CN(C)C(=O)c1ccc2oc(-c3ccnc(Cl)c3)nc2c1 | -35.6% (active)
48 | Cc1ccc2c(c1)N(CC(=O)NCCCN1CCCCC1)C(=O)c1cccnc1O2 | -101% (active)
49 | CSc1ccc(-c2ccc(C=O)cc2)cc1 | -28.5% (active)
50 | CCOc1ccc(N2CC(c3nc4ccccc4n3CCOc3ccc(OC)cc3)CC2=O)cc1 (stereo unspecified) | -11.8%
51 | COc1ccc(Cn2c(=O)c(C(=O)N3CCN([S+](=O)([O-])c4c(C)noc4C)CC3)nc3cccnc32)cc1 | 10.5%
